Screening data (PubChem BioAssay)
Hits are enriched below; roughly 3.7% of the tested compounds scored in any of these assays.
B2AR arrestin ag: qHTS assay of beta-arrestin-biased ligands of beta2-adrenergic receptor: NCGC Sytravon Library Screen; Beta-2 adrenergic receptor (Homo sapiens), P07550; HTLA Tango cells, beta-arrestin recruitment, luciferase luminescence, 18 h; Potency, µM (highest dose often 46.1 µM), usual class: activators; 44,000 tested, under 10 active;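 note: potency is the fitted concentration of half-maximal effect; 0% = DMSO and full agonism = EC100 isoproterenol or metaproterenol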
Target sequence (P07550 whole entry, looked up): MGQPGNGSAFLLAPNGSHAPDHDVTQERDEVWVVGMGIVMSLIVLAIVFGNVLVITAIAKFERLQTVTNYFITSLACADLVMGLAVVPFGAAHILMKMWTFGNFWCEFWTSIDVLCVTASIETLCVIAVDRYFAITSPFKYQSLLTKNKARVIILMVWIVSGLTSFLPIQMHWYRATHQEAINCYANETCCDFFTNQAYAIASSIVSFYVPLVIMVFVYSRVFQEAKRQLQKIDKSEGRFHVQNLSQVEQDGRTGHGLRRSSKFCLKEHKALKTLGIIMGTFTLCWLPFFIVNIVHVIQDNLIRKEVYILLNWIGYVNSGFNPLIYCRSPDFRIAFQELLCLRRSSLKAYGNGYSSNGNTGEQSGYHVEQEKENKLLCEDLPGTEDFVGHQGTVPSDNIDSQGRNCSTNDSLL
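Receptor–beta-arrestin recruitment read by tTA-responsive luciferase: compound titrations (up to 46 µM) incubated 18 h with Tango cells, then luminescent substrate 15 min at room temperature. Concentration-response fits classified by r2, efficacy and activity.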
PTAP-TSG101 blk: qHTS Validation Assay for Inhibitors of HIV-1 Budding by Blocking the Interaction of PTAP/TSG101: Sytravon Library Screen | Tumor susceptibility gene 101 protein (Homo sapiens), Q99816 | Fluorescence polarization, FITC-PTAP peptide/Tsg101, 20 min | Potency, µM (top dose mostly 115 µM), most hits filed as inhibitors | 44,000 tested, under 10 active; note: potency is the fitted concentration of half-maximal effect; 0% is about no effect
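The Tsg101 binding domain, at 10 uM final, is mixed with compound and a FITC peptide bearing the PTAP motif (50 nM final). After 20 min at r.t., polarization is measured; actives defined by CRC class, efficacy cut-off 60% inhibition.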
GALK inhibitor: qHTS Assay for Inhibitors of Human Galactokinase (GALK): NCGC Sytravon Library Screen; P51570; Potency, µM (top dose mostly 57.5 µM), for the others: top-dose activity, negative = inhibition, actives largely listed as inhibitors; recombinant GALK, Kinase-Glo ATP luminescence, 1 h; 44,000 tested, under 10 active; AID 1347072, 2019;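 note: plate controls were full GALK reaction for no effect and reaction lacking GALK for full effect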
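Compounds were pinned into ATP buffer, then GALK-galactose mix was added (final 5 nM enzyme, 35 uM ATP, 100 uM galactose, pH 8.0). After 1 h at room temperature, Kinase-Glo Plus was added and luminescence read.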
HTT promoter inh: Primary qHTS for Identification of Small Molecule Inhibitors of Huntingtin Promoter Activity. 48,000 compounds, 0.93% hits. Potency, µM (highest dose often 57.5 µM), inactives show at the highest dose activity change, negative = inhibition, usual class: inhibitors. HEK293 HTT promoter firefly luciferase reporter, 24 h; note: potency is the fitted concentration of half-maximal effect; nearly all actives have a fitted effect of over 50% in size
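Luminescence was read after Dual-Glo reagent and a 10 min room-temperature incubation. Values were normalized to vehicle (0% activity) and zero RLU (-100% activity). Reporter HEK293 cells had been exposed to compounds (up to 57.5 uM final) for 24 h.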
GPR32 ag: qHTS for Agonists of Human Resolvin D1 Receptor DRV1; Probable G-protein coupled receptor 32 (Homo sapiens), O75388; CHO-K1 GPR32 beta-arrestin PathHunter luminescence, 90 min; zero percent set by DMSO-only wells; activation, % at 76.9 µM; 48,000 compounds, 2.5% hits; AID 1346428, 2018;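 active = activation of at least 60% and not above a set upper limit, about 1 call in 100 departs from these limits; inconclusive = activation of 40% to 60%, or above that upper limit; inactive = activation under 40%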; note: 0% is about no effect
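Using DMSO wells as EC0, agonist-induced signal was taken as chemiluminescence from beta-Gal reconstituted upon beta-arrestin recruitment to GPR32 in CHO-K1 cells after 90 min compound treatment.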
HTT-AS act: Primary qHTS for Identification of Small Molecule Activators of Huntingtin-Antisense Promoter Activity | HEK293 HTT-AS promoter firefly luciferase reporter, 24 h; response scale: percent change from vehicle, -100% = no light | Potency, µM (highest dose often 57.5 µM), without a hit: at the highest dose activity change, positive = activation, actives largely listed as activators | 48,000 compounds, 0.24% hits | AID 1508624, 2021; note: potency is the fitted concentration of half-maximal effect; nearly all actives have a fitted effect of over 55% in size
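Firefly luciferase readout (Dual-Glo, 10 min RT) after 24 h, 37 °C compound exposure (final up to 57.5 uM) of HEK293 reporter cells cultured 24 h beforehand; PTC124 at 50 uM final as control inhibitor; activity scaled vehicle 0%, zero RLU -100%.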
Active calls of the source: *. Unless noted, calls come from the whole dose curve; as a rule, active = well fitted curve in the direction sought with a large enough effect; inconclusive = small, poorly fitted or top-dose-only effect, or another doubt; inactive = no such curve, though single readings can be large; an effect the other way counts as inactive or inconclusive.

`COc1ccc(CCNc2ncnc3onc(C)c23)c(OC)c1` gave B2AR arrestin ag inactive, PTAP-TSG101 blk inactive, GALK inhibitor -2%, HTT promoter inh 1.3µM*, GPR32 ag 75* and HTT-AS act -84%.
C#C[C@]1(O)CC[C@H]2[C@@H]3CCC4=CC(=O)CC[C@@H]4[C@H]3CC[C@@]21C was read as HTT promoter inh 7%, GPR32 ag 69* and HTT-AS act -7%.
CC[C@H](C)n1cc(C)c2c(C(=O)NCc3c(C)cc(C)[nH]c3=O)cc(-c3ccc(N4CCNCC4)nc3)cc21 was read as HTT promoter inh -4% and HTT-AS act -3%.
`COc1cccc2cc(-c3nc(C4CCC(C(=O)O)CC4)n4ncnc(N)c34)[nH]c12` (stereo not drawn) gave HTT promoter inh inconclusive and HTT-AS act -23%.
Screening Cn1c(C(=O)NCCc2ccccc2)cc2c(=O)n3ccccc3nc21 returned B2AR arrestin ag inactive, PTAP-TSG101 blk inactive, GALK inhibitor 2%, HTT promoter inh 54%, GPR32 ag -8 and HTT-AS act inconclusive.
COc1cc(C)c(C=CC(C)=CC=CC(C)=CC(=O)O)c(C)c1C was read as HTT promoter inh 15% and HTT-AS act 0%.
Screening CN(C[C@@H]1COCCO1)S(=O)(=O)Nc1ccc2ccc3ncc(-c4cnn(C)c4)cc3c(=O)c2c1 returned HTT promoter inh 15% and HTT-AS act -1%.
For Cc1ccc(Cl)cc1-n1ncc2c(NCCCc3ccccc3)ncnc21 the results were B2AR arrestin ag inactive, PTAP-TSG101 blk inactive, GALK inhibitor 0%, HTT promoter inh inconclusive, GPR32 ag 78* and HTT-AS act -30%.
`CCCCc1nc2cc(C=CC(=O)NO)ccc2n1CCN(CC)CC` gave HTT promoter inh 199% and HTT-AS act inconclusive.
`C[C@@H](Oc1cc(-c2cnn(C3CCNCC3)c2)cnc1N)c1c(Cl)ccc(F)c1Cl` gave HTT promoter inh inconclusive and HTT-AS act -25%.
`CCOC(=O)c1ccc(NS(=O)(=O)c2cc(Br)cc3c2N(C(C)=O)C(C)C3)cc1` (stereo not drawn) gave B2AR arrestin ag inactive, PTAP-TSG101 blk inactive, GALK inhibitor 5%, HTT promoter inh 16µM*, GPR32 ag -4 and HTT-AS act -52%.
For Cc1ccc2oc(-c3ccc(C)c(NC(=O)C(C)(C)Oc4ccc(Cl)cc4)c3)nc2c1 the results were B2AR arrestin ag inactive, PTAP-TSG101 blk inactive, GALK inhibitor -15%, HTT promoter inh 49%, GPR32 ag -2 and HTT-AS act 10µM*.
Screening CC(C)(Cc1ccc2ccccc2c1)NC[C@@H](O)COc1cccc(Cl)c1C#N returned HTT promoter inh 8% and HTT-AS act 4%.
Screening Cc1ccc(S(=O)(=O)CCC(=O)N2CCN(c3nc4c(C)c(C)ccc4s3)CC2)cc1 returned B2AR arrestin ag inactive, PTAP-TSG101 blk inactive, GALK inhibitor -2%, HTT promoter inh 0%, GPR32 ag 29 and HTT-AS act -20%.
For O=S(=O)(Nc1cc(F)ccc1F)c1ccc2[nH]c3c(c2c1)CCCCC3 the results were B2AR arrestin ag inactive, PTAP-TSG101 blk inactive, GALK inhibitor -2%, HTT promoter inh inconclusive, GPR32 ag 40 and HTT-AS act -26%.
Screening O=C(Nc1cccc(C(F)(F)F)c1)Nc1ccc2snnc2c1 returned B2AR arrestin ag inactive, PTAP-TSG101 blk inactive, GALK inhibitor inconclusive, HTT promoter inh inconclusive, GPR32 ag inconclusive and HTT-AS act -62%.
Screening COc1ccc(S(=O)(=O)N(CC(=O)NCc2ccccc2)c2ccc(C)cc2)cc1OC returned B2AR arrestin ag inactive, PTAP-TSG101 blk inactive, GALK inhibitor -18%, HTT promoter inh 62%, GPR32 ag 31 and HTT-AS act -5%.
Screening O=C(NC[C@H](O)CO)c1ccncc1Nc1ccc(I)cc1F returned HTT promoter inh -15% and HTT-AS act -16%.
Screening Cc1nc2cc(-c3ccccc3)nn2c(C)c1CCC(=O)NCCc1ccccc1 returned B2AR arrestin ag inactive, PTAP-TSG101 blk inactive, GALK inhibitor -1%, HTT promoter inh 7.1µM*, GPR32 ag 37 and HTT-AS act -74%.
Screening COc1cc(NC(=O)Cn2nc(C(F)(F)F)c3c2CCCC3)cc(OC)c1OC returned B2AR arrestin ag inactive, PTAP-TSG101 blk inactive, GALK inhibitor inconclusive, HTT promoter inh 22µM*, GPR32 ag 19 and HTT-AS act -34%.
`Cc1ccc(NC(=O)C2CCN(c3nc(-c4ccc(C(C)C)cc4)no3)CC2)c(Cl)c1` gave B2AR arrestin ag inactive, PTAP-TSG101 blk inactive, GALK inhibitor 5%, HTT promoter inh 0.1µM*, GPR32 ag -9 and HTT-AS act -90%.
Screening Cc1ccc(Cl)cc1NC(=O)c1ccc2snnc2c1 returned B2AR arrestin ag inactive, PTAP-TSG101 blk inactive, GALK inhibitor 5%, HTT promoter inh -10%, GPR32 ag 85* and HTT-AS act -17%.
`CCn1ccc2c(OCC(=O)Nc3ccccc3C)cccc2c1=O` gave B2AR arrestin ag inactive, PTAP-TSG101 blk inactive, GALK inhibitor -2%, HTT promoter inh -35%, GPR32 ag 45 and HTT-AS act -21%.
CCOC(=O)c1c(C)n(-c2ccccc2)c2ccc(OC(=O)c3ccccc3)cc12 was read as B2AR arrestin ag inactive, PTAP-TSG101 blk inactive, GALK inhibitor -4%, HTT promoter inh 20µM*, GPR32 ag -33 and HTT-AS act -71%.
Screening COc1ccc(CCCc2nnc(SCC(=O)Nc3cccc(F)c3C)o2)cc1 returned B2AR arrestin ag inactive, PTAP-TSG101 blk inactive, GALK inhibitor -16%, HTT promoter inh -16%, GPR32 ag 66* and HTT-AS act -20%.
